Records with an inconclusive call do not appear. A call without a number means that no potency is given here. Calls of active or inactive are those of the source. The call rests on the fitted dose curve; in most records, active means well fitted cell-killing curve with a large enough effect; inconclusive means small, poorly fitted or top-dose-only effect; inactive means flat fitted curve, though single readings scatter.
assay: Cell Viability - LYMP2-010 (AID 981); settings: LYMP2-010 lymphoblastoid cell viability, qHTS; series mostly up to 92.2 µM; further: nearly all actives have a fitted effect of over 55% in size
From the text: NIH Chemical Genomics Center [NCGC]
NIH Molecular Libraries Screening Centers Network [MLSCN]
National Institutes of Environmental Health Sciences [NIEHS]
National Toxicology Program [NTP]
We have developed a 1536-well cell-based assay for quantitative high throughput screening (qHTS) against a number of cell lines to determine in vitro cytotoxicity of small molecules. This particular assay uses a human lymphoblastoid cell line (LYMP2-010) purchased from Coriell Institute for Medical Research.
NCGC Assay Protocol Summary:
The CellTiter-Glo luminescent cell viability assay (Promega) is a homogeneous method to measure the number of viable cells in culture. The end point readout of this assay is based on quantitation of intracellular ATP, an indicator of metabolic activity, using the luciferase reaction. Luciferase catalyzes the oxidation of beetle Luciferin to oxyluciferin and light in the presence of ATP. The luminescent signal is proportional to amount of ATP present.
Using the CellTiter-Glo luminescent cell viability assay, the amount of cellular ATP was measured in the lymphoblastoid cell line with complete culture medium following compound treatment for 24 hours. The assay was performed in opaque white Kalypsys 1536-well plates. In the screen, tetraoctylammonium bromide was used as positive control. Library compounds were measured for their ability to cause acute toxicity in the cell line, as reflected by a decrease in intracellular ATP levels, in a concentration-dependent manner. […] AC50 values were determined from concentration-response data modeled with the standard Hill equation.
qHTS protocol for CellTiter Glo lymphoblastoid cellular assay
[Step] [Parameter] [Value] [Description]
1. Reagent; 5 uL; 2500 lymphoblastoid cells/well
2. Time; 5 hr; 37 C incubation
4. Controls; 23 nL; Tetraoctylammonium bromide 6.4pM to 92 uM
5. Time; 24 hr; 37 C incubation
6. Reagent; 5 uL; CellTiter Glo reagent
7. Time; 30 min; Room Temperature
8. Detection; Luminescence; Viewlux plate reader
Keywords: cell viability, cytotoxicity, lymphoblastoid cell line, luminescence, NTPHTS, NTPHTS_NCGC, NIEHS, DSSTox, MLSMR, MLSCN, NIH Roadmap, qHTS, NCGC
Potency means the concentration at half of the fitted maximal effect.

Compound | Potency
NNC(=O)c1ccncc1 | inactive
Cc1nnc(NS(=O)(=O)c2ccc(N)cc2)s1 | inactive
C[C@]12C=CC(=O)C=C1CC[C@@H]1[C@@H]2C(=O)C[C@@]2(C)[C@H]1CC[C@]2(O)C(=O)CO | inactive
Cc1noc(NS(=O)(=O)c2ccc(N)cc2)c1C | inactive
CC1=NN(c2ccccc2)C(=O)C1 | inactive
Cc1cc(NS(=O)(=O)c2ccc(N)cc2)no1 | inactive
Cc1ccnc2c1NC(=O)c1cccnc1N2C1CC1 | inactive
CN(C)c1ccc(C(=C2C=CC(=[N+](C)C)C=C2)c2ccc(N(C)C)cc2)cc1 | 1.26 µM (active)
O=C(N[C@H](CO)[C@H](O)c1ccc([N+](=O)[O-])cc1)C(Cl)Cl | inactive
NC(N)=NC(N)=NCCc1ccccc1 | inactive
O=C(O)c1cc(=O)[nH]c(=O)[nH]1 | inactive
N=C(N)c1ccc(OCCCCCOc2ccc(C(=N)N)cc2)cc1 | 39.8 µM (active)
Cc1ncc([N+](=O)[O-])n1CCO | inactive
CCc1cc(C(N)=S)ccn1 | inactive

Reference: PubChem BioAssay (NCATS)
